Shown are actives, neighbours in structure and some others; about 1.9% of the full set was active somewhere.
Integrin act MD – integrin-mediated muscular dystrophy alleviation activation; actives 0.064% (n = 350,000); alpha7betagal myoblasts, beta-gal FDG fluorescence, 48 h; Potency, µM (doses to about 38.3 µM), for the others: at the top dose activation, most hits filed as activators;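 further: potency means the concentration at half of the fitted maximal effect; 100% = response of the positive control SU9516; nearly all actives have a fitted effect of over 60% in size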
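Alpha7betagal+/- myoblasts (passage 13) were plated 16-24 hr, then exposed to compounds (1:260 dilution of DMSO stock) for 48 hours at 37C. After MPER lysis, β-galactosidase reporter activity was read as FDG fluorescence (ex 480/em 540) after 30 minutes.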
PKM2 act – increases activity of human pyruvate kinase M2 | purified PKM2, Kinase-Glo ATP luminescence, activation; response scale: 0% is enzyme alone, no compound | Potency, µM (highest dose often 57.5 µM), for the others: at the top dose activation, most hits filed as activators | actives 0.34% (n = 260,000) | AID 1631; further: potency means the concentration at half of the fitted maximal effect; on the % scale 0 is the no-effect control and ±100 the full control effect; nearly all actives have a fitted effect of over 55% in size
Target sequence (P14618 whole entry, looked up): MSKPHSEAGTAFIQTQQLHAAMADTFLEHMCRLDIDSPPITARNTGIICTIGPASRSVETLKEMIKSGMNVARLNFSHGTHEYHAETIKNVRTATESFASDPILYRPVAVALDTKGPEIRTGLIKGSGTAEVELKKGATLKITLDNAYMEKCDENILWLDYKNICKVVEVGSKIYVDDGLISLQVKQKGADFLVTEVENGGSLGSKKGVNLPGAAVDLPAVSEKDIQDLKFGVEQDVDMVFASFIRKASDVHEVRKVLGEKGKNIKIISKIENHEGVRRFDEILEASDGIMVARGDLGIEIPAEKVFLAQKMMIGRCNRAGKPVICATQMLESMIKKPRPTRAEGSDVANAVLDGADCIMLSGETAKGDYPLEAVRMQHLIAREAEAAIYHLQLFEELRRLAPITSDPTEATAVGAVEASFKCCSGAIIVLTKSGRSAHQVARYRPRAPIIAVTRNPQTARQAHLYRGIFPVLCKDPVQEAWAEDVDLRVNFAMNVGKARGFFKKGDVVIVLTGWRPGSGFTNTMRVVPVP
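Purified hPK-M2 (>95% pure) converted ADP (0.1 mM final) to ATP with 0.5 mM PEP in 50 mM imidazole pH7.2, KCl, MgCl2, Tween 20, BSA; 1 h at room temperature. ATP detected by Kinase-Glo luminescence.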
IL-2 act – activators of IL-2; IL-2 activation reporter assay, cell-based qHTS; stimulated with anti-CD3/CD4/CD28 beads; in transgenic mouse T cells; activation, % (series mostly up to about 46 µM); actives 0.065% (n = 360,000); in the data active means activation above about 50%; inconclusive means mostly about 30% to 49%; further: 0% is about no effect
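EGFP and DsRed fluorescence is measured by plate cytometry in unstimulated transgenic mouse T cells exposed to compound for 60 minutes, then stimulated 18 hours at 37 degrees C with anti-CD3/anti-CD4 beads plus anti-CD28.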
Pin1 inh – blocks the human prolyl isomerase Pin1; Q13526; Pin1 FP peptide displacement, HiFluor488, 10 min; AID 504891; Potency, µM (titrated, usually from 115 µM), for the others: at the top dose activity, negative = inhibition, usual class: inhibitors; actives 0.009% (n = 390,000); active means well fitted inhibition curve with a large enough effect in the polarisation, with a control signal flat, not every such curve was filed as active; inconclusive means small, poorly fitted or top-dose-only effect, or effect the other way, or a change in a side signal; inactive means no such curve, though single readings can be large or run the other way; the % refers to the polarisation; further: potency means the concentration at half of the fitted maximal effect; on the % scale 0 is the no-effect control and ±100 the full control effect
ClpP mod – qHTS Assay for Activators of ClpP. Potency, µM (series often up to 57.5 µM), inactives show at the top dose activity change, negative = active. purified B. subtilis ClpP, FRET peptide cleavage, 20 min. actives 1.9% (n = 340,000). ATP-dependent Clp protease proteolytic subunit (Bacillus subtilis (strain 168)), P80244; active means well fitted falling curve with a large enough effect; inconclusive means small, poorly fitted or top-dose-only effect; inactive means no such curve, though single readings can be large or run the other way; further: potency means the concentration at half of the fitted maximal effect; the source files actives as falling curves though it sought activators and does not explain the sign; nearly all actives have a fitted effect of over 65% in size
Target sequence (P80244 whole entry, looked up): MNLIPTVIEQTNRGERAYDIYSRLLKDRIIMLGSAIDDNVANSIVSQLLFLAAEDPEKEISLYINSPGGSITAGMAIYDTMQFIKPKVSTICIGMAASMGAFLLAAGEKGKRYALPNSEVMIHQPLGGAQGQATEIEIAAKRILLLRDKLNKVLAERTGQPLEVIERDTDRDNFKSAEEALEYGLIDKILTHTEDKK
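FRET quenching reversal measured ClpP activation: 10 microg/mL B. subtilis ClpP at pH 8 with the FRET-FV decapeptide, read at 430 nm after 320 nm excitation. The 20-min minus 0-min signal was scaled between DMSO/no-enzyme wells and ADEP (5.8 microM final).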
USP2a block – blocks human ubiquitin-specific protease USP2a; O75604; Potency, µM (doses to about 38.3 µM), for inactives: at the top dose activity change, negative = inhibition, usual class: inhibitors; USP2 core, Ub-CHOP2 coupled fluorogenic reporter, 485/531; AID 463254; actives 0.01% (n = 330,000);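 further: potency means the concentration at half of the fitted maximal effect; plate controls were DMSO wells for no effect and full inhibition by NEM control for full effect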
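USP2 core (10nM final) preincubated 30min RT with compound in 20mM Tris-HCl pH 8.0, 2mM CaCl2, 2mM beta-mercaptoethanol, 0.05% CHAPS; 25nM Ub-CHOP2 plus 25nM reporter substrate added, fluorescence (Ex485/Em531) read after 60min.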
The depositor's hits bear a star; ? = inconclusive; . = no result given; [ ] = another dose, or the depositor's remark. Unless noted, the call rests on the fitted dose curve; in most records, active means well fitted curve in the direction sought with a large enough effect; inconclusive means small, poorly fitted or top-dose-only effect, or another doubt; inactive means no such curve, though single readings can be large; an effect the other way counts as inactive or inconclusive.

SMILES	Integrin act MD	PKM2 act	IL-2 act	Pin1 inh	ClpP mod	USP2a block
Cc1ccc(Nc2nc(N)nc(CSc3nccn3C)n2)c(C)c1	14%	12%	1	0%	4µM*	-1%
O=C(NCc1ccc2c(c1)OCO2)c1ccc2c(c1)N(Cc1ccccc1F)C(=O)c1ccccc1S2	.	.	.	31%	-1%	.
N#C/C(=C\c1c(N2CCCCC2)nc2ccccn2c1=O)C(=O)NC1CCS(=O)(=O)C1 (stereo not given)	-19%	-4%	0	-5%	4µM*	-1%
CC(C)c1cc(C(C)C)c(S(=O)(=O)Nc2cccc3cccnc23)c(C(C)C)c1	.	.	.	1%	.	.
CCCCNC(=O)CCCCCn1c(=O)[nH]c2cc(OC)c(OC)cc2c1=O	-21%	-4%	-4	-5%	28µM*	-1%
CC(=O)NCCCc1ccc(C(=O)COC(=O)CNC(=O)c2ccc3ccccc3c2)cc1	.	.	.	5%	-17%	.
O=C(Nc1nc(-c2ccc(S(=O)(=O)N3CCOCC3)cc2)cs1)c1ccccc1	9%	-1%	0	22%	-4%	-2%
O=C1c2cc(CO)cc(O)c2C(=O)c2c(O[C@@H]3OC(CO)[C@@H](O)[C@@H](O)[C@@H]3O)cccc21 (stereo not given in full)	-10%	.	0	11%	-1%	.
CC(=O)NC(CCS(C)(=O)=O)C(=O)Nc1ccccc1Cl (stereo not given)	9%	8%	0	-1%	16µM*	3%
O=c1c2[nH]c3ccccc3c2ncn1Cc1ccncc1	-7%	-4%	0	-3%	?	1%
c1ccc(-c2nc(-c3cccs3)[nH]c2-c2ccccc2)cc1	-18%	2%	1	11%	32µM*	4%
CCN(CC)S(=O)(=O)c1ccc(-c2nnc(SCC(=O)Nc3nc(C)cs3)o2)cc1	-22%	2%	-1	-2%	7%	1%
Fc1ccc(C2Nc3cccc4cccc(c34)N2)cc1	17%	.	-1	?	.	3%
Brc1ccc(OCc2nnnn2-c2ccccc2)cc1	-29%	25µM*	0	3%	.	1%
Cc1cc(C)cc(OCCSc2nc3ccc(NC(=O)c4cccs4)cc3s2)c1	.	.	.	22%	0%	.
COC(=O)c1[nH]c2cc(OC)c(OC)cc2c1NC(=O)CN1CCN(Cc2ccccc2)CC1	.	-2%	.	.	.	-4%
O=S(=O)(c1ccc2c(c1)OCCO2)C1CCC(S(=O)(=O)c2c(F)cccc2F)CC1 (stereo not given)	.	.	-1	-4%	.	4%
CCc1nc(NCCC(C)C)c(C#N)c2c1CCCC2	18%	-4%	1	-2%	16µM*	-7%
COc1cc(C=O)cc(OC)c1[N+](=O)[O-]	.	.	.	.	-2%	.
Cc1oc2c(C)c(O)ccc2c(=O)c1N1C(=O)c2ccccc2C1=O	12%	6%	0	0%	2%	-1%
CC(=O)Nc1ccc(S(=O)(=O)N2CCc3nc(COc4ccccc4)c4c(c3C2)CO[C@@H](C)C4)cc1	.	-7%[11.5 µM]	.	.	.	.
CCCCCC(=O)Nc1cccc(S(=O)(=O)NC2=NCCC2)c1	19%	.	0	-1%	35µM*	1%
COc1ccc(Br)cc1C1NC(c2ccc3c(c2)OCO3)=CC(c2ccccc2O)N1 (stereo not given)	.	.	.	1%	-5%	.
O=C(C[n+]1cccc2cccc(O)c21)c1ccc(Br)cc1	.	.	.	.	-1%	.
O=C(COc1ccc(Cl)cc1)Nc1ccc(Cc2ccncc2)cc1	0%	0%	0	-3%	7.1µM*	-8%
SMILES	Integrin act MD	PKM2 act	IL-2 act	Pin1 inh	ClpP mod	USP2a block
CC(=O)c1cc(C#N)c(SCCC(C)C)nc1C	-3%	-8%	-2	?	-1%	0%
CCOC(=O)C1CCN(C(=O)c2cn(CCOC)c(=O)c3c2c2ccccc2n3C)CC1	-6%	0%	-2	2%	7.9µM*	2%
CCCn1c(C(=O)OC)cc2c1ccn2-c1ccc(F)cc1	0%	-3%	0	12%	28µM*	-1%
CCOC(=O)c1snc2c(=O)[nH]cnc12	-11%[7.66 µM]	1%	1	2%	28µM*	0%
COc1ccc(Cn2nnnc2CN(Cc2cc3ccc(C)cc3[nH]c2=O)C2CCCC2)cc1	-20%	-1%	55*	11%	-6%	-3%
O=S(=O)(NCCNc1nccc(C(F)(F)F)n1)c1ccccc1	33%	18µM*	-1	-1%	1%	-1%
COc1ccc(CCNC(=O)C2CCC(=O)N(CC3CCCCC3)C2)cc1 (stereo not given)	29%	1%	-2	-1%	32µM*	-1%
C[N+]1(CC(=O)c2ccc(Oc3ccc(C(=O)C[N+]4(C)CCOCC4)cc3)cc2)CCOCC1	.	.	.	.	0%	.
Cc1ccc(S(=O)(=O)N2CCN(C(=O)CCn3nc(C)c(C)c3C)CC2)cc1C	8%	7.9µM*	-3	-2%	.	-1%
COC(=O)c1ccccc1NC(=O)NC1CC1	-11%	0%	-1	8%	-6%	1%
CCCCc1nc2c(c3c1C[C@H](C)OC3)CN(C(=O)N[C@@H](C)c1ccccc1)CC2	.	-2%[11.5 µM]	.	.	.	.
Cc1ccc(NS(=O)(=O)c2ccccc2)c(C)c1	.	.	.	-2%	.	.
CC(C)(C)OC(=O)NCCc1nnc(SCC(=O)Nc2cccc(Cl)c2)o1	-12%	1%	0	3%	-1%	3%
Cc1ccc(C2NC(=O)c3c(sc4c3CCN(C)C4)N2)s1 (stereo not given)	2%	1%	2	?	25µM*	9%
COc1cc(OC)c2c(C)c(Cl)c(=O)oc2c1	23%	-3%	-3	-4%	2.8µM*	1%
Cc1cccc(CNC(=O)c2ccc3c(c2)c(C)c(C)n3Cc2ccccc2)c1	.	.	.	33%	-28%	.
Cc1ccc(NC(=O)CC2SC(=O)N(c3ccccc3)C2=O)cc1 (stereo not given)	-18%	-3%	-1	4%	28µM*	-1%
CC(C)(C)NC(=O)c1ccc2nccnc2c1	-4%	0%	-4	-9%	-6%	1%
NS(=O)(=O)c1cccc(NC(=O)c2cc(-c3cccs3)nc3ccccc23)c1	-24%	0%	0	11%	4%	-1%
O=C(NC(NC(=S)Nc1ccccc1C(=O)O)C(Cl)(Cl)Cl)c1ccco1 (stereo not given)	28%	0%	0	-14%	28µM*	4%
Cc1ccccc1NC1=NC(=S)N(c2ccccc2)C12CCOC(C)(C)C2 (stereo not given)	10%	-4%	1	-1%	1%	-1%
CCn1c(-c2cc3c(C(F)(F)F)nn(C)c3s2)n[nH]c1=S	14%	7%	-4	3%	28µM*	-2%
CN(CCC#N)c1ccc(/C=C/c2ccnc3ccccc23)cc1	.	.	.	.	0%	.
CC(C)C1N=C2c3ccccc3N=C(SCC#N)N2C1=O (stereo not given)	-5%	0%	-2	-4%	13µM*	-1%

Compound activity (PubChem)
